In PubChem BioAssay (NCI) one finds growth data, which are given here for 40 molecules.

Compounds without any hit were thinned out: in the full panel of roughly 83,000, 20% have a hit.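 In brief: 96-well plates, 48 h treatment, single concentration, percent growth endpoint.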 Values without a mark were called inactive. Activity calls are given as the source filed them. How the source made its calls: active means growth percent below 10; inactive means the rest.

The test system of this assay is MDA-MB-468 breast. Nature of the assay: NCI-60 one-dose screen, 48 h (100 = growth as untreated, 0 = no growth, -100 = all killed). As to conditions: 10 µM unless noted.
Take `CCOC(=O)Nc1ccc2nc(N3CCCCCC3)sc2c1`: the growth was -4.19% (active).
Regarding `CN(C)c1ccc(-c2ccc(-c3ccc(C(=N)N)c(F)c3)s2)cc1`, the growth is -83.6% (active).
The same measure for `NCCCNc1nc2ccccc2c2c(=O)c3cc(F)cc(F)c3sc12`: 70.3%; for `CC(C)(C)CC(C)(C)n1nnnc1C(Nc1ccccc1)c1cc2cccc3ccc4cccc1c4c32` (stereo not given): 86.5%.
For `COc1ccc(Cn2cnc3cc(C(=O)Nc4cccc5ccccc45)ccc32)c(OC)c1` the value was -31.6% [30 µM] (active).
`Cc1ccc(C)n1-c1ccsc1C(=O)NNC(=O)CCl`: the growth was 88%.
As to `CC(=O)CC(=O)OC/C=C(/C)CCC=C(C)C`, the growth is 97.6%.
For `COC(=O)c1nc(=S)[nH]c(C(=O)OC)c1C(=O)c1ccc(Cl)c(Cl)c1` the value was 105%; for `CSc1nn2c(-c3ccc4ccccc4c3)ccnc2c1C#N`, 41.3%; for `COc1ccc(NC(=O)c2sc3c(=O)[nH]c(C(F)(F)F)nc3c2C)cc1`, 131%.
The same measure for `COc1ccc(C(O)c2cc3c(N)c(C(=O)Nc4cccc(Br)c4)sc3nc2C)cc1` (stereo not given): 19.6%; for `O=S(=O)(Nc1ccc(Cl)c(F)c1)c1ccc(-c2cnc(C3CC3)o2)cc1`: -25.4% (active).
For `COc1ccc(OCC(=O)OC(C)C)cc1` the value was 84.3%.
Take `COc1ccccc1/C=C1\Oc2cc(OCCN3CCC(Cc4ccccc4)CC3)ccc2C1=O`: the growth is 76.4%.
As to `CCOc1cccc(/C=N/NC(=O)C(=O)Nc2cccc(C(F)(F)F)c2)c1O`, the growth is 1.46% (active).
For `Cc1nnc(/N=C2\NC(=O)/C(=C/C=C/c3ccccc3)S2)s1` the value was 53%; for `CCN1CCN(Cc2ccc(C(=O)Nc3nc4ccc(Oc5ccnc(C(=O)NC)c5)cc4s3)cc2C(F)(F)F)CC1`, 36.1%.
In the case of `CN1CCN(c2nc(NCCCNc3ccnc4cc(Cl)ccc34)c3ccccc3n2)CC1`, the growth was 54.6%.
For `COc1c(N2CC3CCCNC3C2)c(F)cc2c(=O)c(C(=O)N/N=C/c3ccc4c(c3)OCO4)cn(C3CC3)c12` (stereo not given) the value was 63.1%.
`COc1cc(CNC(=O)CCCC/C=C/C(C)C)ccc1OCc1nnc(Nc2ccccc2F)o1`: the growth was 58.9%.
On to `O=C(NC(=S)Nc1cccc(NC(=S)NC(=O)c2ccccc2)c1)c1ccccc1`, for which the growth was 98.5%.
For the molecule `COc1ccc(S(=O)(=O)N2CC3(COC3)C2)cc1NC(=O)c1[nH]c(C)c2c1CCCCC2=O`, the growth was 22.2%.
For `COc1ccc(NS(=O)(=O)c2ccc(C)cc2)c([N+](=O)[O-])c1` the value was 86.6%.
For the molecule `Cc1cc(N2CCN(C)CC2)nc(N(CCNc2ccnc3cc(Cl)ccc23)Cc2ccco2)n1`, the growth was 37.5%.
`COc1ccc2sc3c(NCCCNCCO)nc4ccccc4c3c(=O)c2c1`: the growth was 30.9%.
Take `Cc1ccc2c(n1)C(=O)C(Cl)=C(Nc1ccc(N3CCN(C)CC3)cc1)C2=O`: the growth was -84.6% (active).
For `O=C1CCC(N2Cc3c(C#CCCCNC(=O)c4cc5c(o4)C(=O)c4ccccc4C5=O)cccc3C2=O)C(=O)N1` (stereo not given) the value was -47.1% (active); for `COc1cc(C2CC(c3cccc(Br)c3)=NN2C(C)=O)cc(OC)c1OC` (stereo not given), 24.1%.
For `N=C(N)c1ccc(-c2ccc(-c3ccc(-c4cccs4)s3)s2)cc1` the value was 96.5%.
The same measure for `O=C(Nc1cccc(-n2ccc3c(NC(=O)c4ccccc4)nccc32)c1)c1ccc(N2CCOCC2)c(C(F)(F)F)c1`: -2.66% (active); for `Cc1c(CN(C)C)cc(C(C)C)cc1C(C)C`: 100%; for `COc1ccc2nc(NC(=O)Nc3c(F)cccc3F)sc2c1`: 96.1%.
On to `O=c1c2ccccc2n(C[C@H]2CO2)c2ccccc12`, for which the growth was -7.32% (active).
For `C=C1CCC2C3(C)COC(c4ccc(OC)cc4Br)OC3CCC2(C)C1/C=C/C1=CCOC1=O` (stereo not given) the value was 54.3%; for `Cc1sc2nc(NCc3ccccc3)[nH]c(=O)c2c1C`, 23.7%.
The same measure for `CC(c1ccccc1)N1C(=O)/C(=C/c2csc(C#N)n2)SC1=S` (stereo not given): 63.5%.
Take `CCCCCCCCCCCCCCCCN(C(C)c1ccccc1)S(=O)(=O)c1ccc(OC)c(N)c1` (stereo not given): the growth was 119%.
With `CCOC(=O)c1sc(NS(=O)(=O)c2ccccc2)nc1C`, the growth is 106%.
In the case of `Oc1c(Br)cc(Br)c2ccc(Cn3cc(-c4ccccc4C(F)(F)F)nn3)nc12`, the growth was 72.4%.
Regarding `O=C(OCc1ccc2c(Cl)cc(Cl)c(O)c2n1)N1CCNCC1`, the growth was 33.6%.
